“And” between values parts separate entries of the source, which are not always exact repeats. Equal values may be shown once. Unmarked numbers belong to inactive results. No rule for the calls is given here.
What follows are molecules tested against Botulinum neurotoxin type A (Clostridium botulinum) (UniProt P0DPI0) (assay: BoNT/A light chain protease inhibitors, biochemical, multiplex microsphere flow cytometry, validation set (AID 588460)). Settings: at 10 µM, stronger effect = higher value.
Botulinum neurotoxin type A (Clostridium botulinum), sequence (P0DPI0 whole entry, looked up): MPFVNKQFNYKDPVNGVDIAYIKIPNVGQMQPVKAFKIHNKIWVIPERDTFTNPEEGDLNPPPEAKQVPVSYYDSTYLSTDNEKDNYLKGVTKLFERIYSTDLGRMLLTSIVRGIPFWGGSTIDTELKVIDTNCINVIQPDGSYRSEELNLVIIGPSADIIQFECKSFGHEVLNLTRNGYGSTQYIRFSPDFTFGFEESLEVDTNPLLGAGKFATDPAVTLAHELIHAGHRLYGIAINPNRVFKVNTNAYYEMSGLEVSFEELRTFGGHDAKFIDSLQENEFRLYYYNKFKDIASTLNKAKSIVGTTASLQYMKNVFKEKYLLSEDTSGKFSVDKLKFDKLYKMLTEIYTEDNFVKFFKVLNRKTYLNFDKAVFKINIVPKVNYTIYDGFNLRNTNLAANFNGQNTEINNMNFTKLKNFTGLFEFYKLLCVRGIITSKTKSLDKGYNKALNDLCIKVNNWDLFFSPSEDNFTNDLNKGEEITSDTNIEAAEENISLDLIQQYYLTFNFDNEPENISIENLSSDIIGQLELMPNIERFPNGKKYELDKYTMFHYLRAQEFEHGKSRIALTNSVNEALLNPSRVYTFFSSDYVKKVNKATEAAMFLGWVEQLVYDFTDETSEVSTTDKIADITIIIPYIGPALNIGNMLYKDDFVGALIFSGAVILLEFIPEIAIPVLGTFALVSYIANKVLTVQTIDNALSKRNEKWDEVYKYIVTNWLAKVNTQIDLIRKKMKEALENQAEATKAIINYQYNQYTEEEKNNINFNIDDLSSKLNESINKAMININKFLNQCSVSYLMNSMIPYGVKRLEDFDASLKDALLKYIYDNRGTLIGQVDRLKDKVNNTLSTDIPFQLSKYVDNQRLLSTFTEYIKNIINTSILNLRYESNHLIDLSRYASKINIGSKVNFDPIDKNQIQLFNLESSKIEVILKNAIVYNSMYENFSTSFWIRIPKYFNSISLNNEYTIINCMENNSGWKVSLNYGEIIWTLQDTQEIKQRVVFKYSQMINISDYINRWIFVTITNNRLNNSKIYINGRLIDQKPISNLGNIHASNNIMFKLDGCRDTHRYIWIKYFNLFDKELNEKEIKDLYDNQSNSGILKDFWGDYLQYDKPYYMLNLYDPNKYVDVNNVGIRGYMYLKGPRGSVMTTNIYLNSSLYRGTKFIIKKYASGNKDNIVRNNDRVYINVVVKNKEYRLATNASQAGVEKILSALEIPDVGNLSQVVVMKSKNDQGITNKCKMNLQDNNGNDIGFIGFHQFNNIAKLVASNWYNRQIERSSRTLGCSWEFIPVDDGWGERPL
In the case of C[C@]12CC[C@@H]3c4ccc(O)cc4CC[C@H]3[C@@H]1CCC2=O, the inhibition is reported as -2.2%.
Molecule COCCn1c(/C=C/c2ccccc2)nc2ccccc21 has an inhibition of 0%.
c1ccc(Cn2ncc3c(Nc4ccccc4)ncnc32)cc1 showed an inhibition of -1.4%.
In the case of COc1cc2c(cc1OC)-c1cc(NC3CCCCCC3)nc(=O)n1CC2, the inhibition is reported as -1.4%.
C[C@@H]1C[C@H]2[C@@H]3CCC4=CC(=O)C=C[C@]4(C)[C@@]3(F)[C@@H](O)C[C@]2(C)[C@H]1C(=O)CO showed an inhibition of -1.7%.
For C[C@]12CC[C@@H]3c4ccc(O)cc4[C@@H](O)C[C@H]3[C@@H]1CC[C@@H]2O, the inhibition was -0.4%.
CCOC(=O)c1ncn2c1CN(C)C(=O)c1cc(F)ccc1-2 was tested, and the inhibition was -1.4%.
In the case of O=C(CCCn1c(=O)oc2ccccc21)N1CCN(c2ccc(F)cc2)CC1, the inhibition is reported as 0.2%.
For COc1ccccc1C(=O)Nc1cc2cc(Br)ccc2oc1=O, the inhibition was 1.1%.
For Oc1ccc(Cl)cc1Cc1cc(Cl)ccc1O, the inhibition was 4.5%.
CC(=O)Oc1cc2oc(=O)cc(C)c2cc1OC(C)=O gave an inhibition of -0.8%.
For CC(=O)N(C(C)=O)c1nc2nc(C)cc(C)n2n1, the inhibition was 0.6%.
CC(=O)NC(NC(=S)N1CCCCCC1)C(Cl)(Cl)Cl (stereo not given) was tested, and the inhibition was -2.4%.
In the case of c1ccc(CN(CC2=NCCN2)c2ccccc2)cc1, the inhibition is reported as 1.1% and 0.4%.
Cc1cc(-c2ccccc2)nnc1NCCN1CCOCC1 gave an inhibition of -0.4%.
COc1cc(Cl)cc2c1Sc1ccccc1/C2=C/CCN(C)C showed an inhibition of -1.1%.
For CC(=O)C1=C(O)C(=O)OC1c1ccc(C)cc1 (stereo not given), the inhibition was 1.4%.
For CC1(C)OC2OC(C(=O)N/N=C/c3ccccc3F)C3OC(C)(C)OC3C2O1 (stereo not given), the inhibition was -1.3%.
With Cc1c(OCC(F)(F)F)ccnc1CS(=O)c1nc2ccccc2[nH]1 (stereo not given) the inhibition was -0.5%.
In the case of COc1ccccc1N1C(=O)C2CC(C)=C(C)CC2C1=O (stereo not given), the inhibition is reported as -0.4%.
With Cc1ccc2nc(N=C(N)N)nc(C)c2c1 the inhibition was -0.2%.
For CCOC(=O)c1c(O)c2c([nH]c1=O)CCCC2, the inhibition was -1.4%.
COC(=O)c1sccc1NC(=O)Nc1ccccc1F gave an inhibition of -1.3%.
With O=C(NCC1CCCO1)c1ccc(OC2CCN(C(=O)C3CC3)CC2)cc1 (stereo not given) the inhibition was 0.5%.
CC(C)CC(=O)OC1C(N2CCOCC2)c2c(ccc(/C=C/C(=O)N3CCOCC3)c2O)OC1(C)C (stereo not given) showed an inhibition of -0.5%.
Cc1ccc(Nc2ncccc2C(=O)O)cc1C was tested, and the inhibition was -0.2%.
Molecule NCCc1cnc[nH]1 has an inhibition of -1.5%.
With N=c1ccn(CC(=O)NC(N)=O)c2ccccc12 the inhibition was 1.6%.
For CN1CCCN=C1COC(=O)C(O)(c1ccccc1)C1CCCCC1 (stereo not given), the inhibition was -0.9%.
Molecule Cn1c(=O)c2c(ncn2CCO)n(C)c1=O has an inhibition of -1.8%.
With CN(C)CCN(Cc1ccc(Cl)cc1)c1ccccn1 the inhibition was 0.1%.
With Cc1ncc(C(=O)O)c(C(=O)O)c1N the inhibition was -0.1%.
Molecule COc1ccccc1C(=O)c1cc2ccc(O)cc2oc1=O has an inhibition of 0.1%.
In the case of CC(=O)O[C@]1(C(C)=O)CC[C@H]2[C@@H]3C[C@H](C)C4=CC(=O)CC[C@]4(C)[C@H]3CC[C@@]21C, the inhibition is reported as -1.6%.
CCN(CC)c1ccc([C@H]2[C@@H]3CCCC[C@]3(O)CCN2CC(=O)NCc2ccco2)cc1 was tested, and the inhibition was 0.9%.
Work on CC(=O)Nc1ccccc1C(=O)C(=O)Nc1ccccc1 yielded an inhibition of 0.9%.
With CCc1ccc2oc(=O)cc(CN3CCC(C)CC3)c2c1 the inhibition was 0.8%.
C#C[C@]1(O)CC[C@H]2[C@@H]3CCc4cc(OC5CCCC5)ccc4[C@H]3CC[C@@]21C gave an inhibition of 0.8%.
Molecule Cc1ccccc1NC(=O)NCCc1c[nH]c2ccccc12 has an inhibition of -0.2%.
Molecule CCCCCCCC(=O)OCC(=O)[C@@]1(O)CC[C@H]2[C@@H]3CCC4=CC(=O)CC[C@]4(C)[C@H]3[C@@H](O)C[C@@]21C has an inhibition of 0.3%.

Each molecule was assayed against Lethal factor (Bacillus anthracis) (UniProt P15917) (assay: Bacillus anthracis lethal factor inhibition, microsphere flow cytometry protease assay, validation at 10 µM (AID 588461)). Settings: multiplex microsphere protease cleavage assay, stronger effect = higher value.
Lethal factor (Bacillus anthracis), sequence (P15917 whole entry, looked up): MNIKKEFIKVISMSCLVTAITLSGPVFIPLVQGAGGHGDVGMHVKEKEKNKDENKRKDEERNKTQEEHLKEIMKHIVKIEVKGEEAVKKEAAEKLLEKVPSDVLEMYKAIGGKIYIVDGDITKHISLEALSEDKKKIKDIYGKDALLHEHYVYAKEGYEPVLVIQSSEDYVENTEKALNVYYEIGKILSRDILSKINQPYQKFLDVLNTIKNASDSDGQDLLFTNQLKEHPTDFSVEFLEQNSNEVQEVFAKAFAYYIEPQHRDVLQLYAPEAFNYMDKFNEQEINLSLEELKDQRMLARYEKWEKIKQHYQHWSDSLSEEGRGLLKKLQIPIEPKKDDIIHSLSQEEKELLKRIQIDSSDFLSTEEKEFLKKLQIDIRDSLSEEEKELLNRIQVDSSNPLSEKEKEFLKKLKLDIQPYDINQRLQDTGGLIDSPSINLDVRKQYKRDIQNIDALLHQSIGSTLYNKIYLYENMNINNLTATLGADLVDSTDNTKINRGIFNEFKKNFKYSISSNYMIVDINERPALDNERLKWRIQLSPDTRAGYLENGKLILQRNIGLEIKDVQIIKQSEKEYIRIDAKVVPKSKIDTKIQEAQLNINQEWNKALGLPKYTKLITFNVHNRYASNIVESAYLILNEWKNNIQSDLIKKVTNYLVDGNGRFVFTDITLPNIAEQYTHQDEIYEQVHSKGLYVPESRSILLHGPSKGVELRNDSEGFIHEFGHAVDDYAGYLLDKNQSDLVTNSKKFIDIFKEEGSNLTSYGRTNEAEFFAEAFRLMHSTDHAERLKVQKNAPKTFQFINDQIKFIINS
In the case of C[C@]12CC[C@@H]3c4ccc(O)cc4CC[C@H]3[C@@H]1CCC2=O, the inhibition is reported as -3.8%.
Work on COCCn1c(/C=C/c2ccccc2)nc2ccccc21 yielded an inhibition of -3.4%.
In the case of c1ccc(Cn2ncc3c(Nc4ccccc4)ncnc32)cc1, the inhibition is reported as -0.5%.
For COc1cc2c(cc1OC)-c1cc(NC3CCCCCC3)nc(=O)n1CC2, the inhibition was -7.4%.
Molecule C[C@@H]1C[C@H]2[C@@H]3CCC4=CC(=O)C=C[C@]4(C)[C@@]3(F)[C@@H](O)C[C@]2(C)[C@H]1C(=O)CO has an inhibition of 7.4%.
Molecule C[C@]12CC[C@@H]3c4ccc(O)cc4[C@@H](O)C[C@H]3[C@@H]1CC[C@@H]2O has an inhibition of 0.8%.
For CCOC(=O)c1ncn2c1CN(C)C(=O)c1cc(F)ccc1-2, the inhibition was -2.7%.
In the case of O=C(CCCn1c(=O)oc2ccccc21)N1CCN(c2ccc(F)cc2)CC1, the inhibition is reported as -4.7%.
For COc1ccccc1C(=O)Nc1cc2cc(Br)ccc2oc1=O, the inhibition was 0.4%.
In the case of Oc1ccc(Cl)cc1Cc1cc(Cl)ccc1O, the inhibition is reported as 7.7%.
With CC(=O)Oc1cc2oc(=O)cc(C)c2cc1OC(C)=O the inhibition was 1.8%.
CC(=O)N(C(C)=O)c1nc2nc(C)cc(C)n2n1 was tested, and the inhibition was 1.4%.
For CC(=O)NC(NC(=S)N1CCCCCC1)C(Cl)(Cl)Cl (stereo not given), the inhibition was 5.4%.
In the case of c1ccc(CN(CC2=NCCN2)c2ccccc2)cc1, the inhibition is reported as -3.2% and 1.4%.
In the case of Cc1cc(-c2ccccc2)nnc1NCCN1CCOCC1, the inhibition is reported as -2.3%.
COc1cc(Cl)cc2c1Sc1ccccc1/C2=C/CCN(C)C gave an inhibition of -16.6%.
In the case of CC(=O)C1=C(O)C(=O)OC1c1ccc(C)cc1 (stereo not given), the inhibition is reported as -4.5%.
In the case of CC1(C)OC2OC(C(=O)N/N=C/c3ccccc3F)C3OC(C)(C)OC3C2O1 (stereo not given), the inhibition is reported as -1.9%.
In the case of Cc1c(OCC(F)(F)F)ccnc1CS(=O)c1nc2ccccc2[nH]1 (stereo not given), the inhibition is reported as -2.4%.
COc1ccccc1N1C(=O)C2CC(C)=C(C)CC2C1=O (stereo not given) gave an inhibition of 3.9%.
In the case of Cc1ccc2nc(N=C(N)N)nc(C)c2c1, the inhibition is reported as -12.1%.
With CCOC(=O)c1c(O)c2c([nH]c1=O)CCCC2 the inhibition was -3.9%.
With COC(=O)c1sccc1NC(=O)Nc1ccccc1F the inhibition was 1.2%.
O=C(NCC1CCCO1)c1ccc(OC2CCN(C(=O)C3CC3)CC2)cc1 (stereo not given) was tested, and the inhibition was -2.8%.
With CC(C)CC(=O)OC1C(N2CCOCC2)c2c(ccc(/C=C/C(=O)N3CCOCC3)c2O)OC1(C)C (stereo not given) the inhibition was -0.5%.
With Cc1ccc(Nc2ncccc2C(=O)O)cc1C the inhibition was -6.3%.
With NCCc1cnc[nH]1 the inhibition was 3.7%.
Work on N=c1ccn(CC(=O)NC(N)=O)c2ccccc12 yielded an inhibition of 3.1%.
In the case of CN1CCCN=C1COC(=O)C(O)(c1ccccc1)C1CCCCC1 (stereo not given), the inhibition is reported as -4.7%.
Work on Cn1c(=O)c2c(ncn2CCO)n(C)c1=O yielded an inhibition of 1.7%.
Work on CN(C)CCN(Cc1ccc(Cl)cc1)c1ccccn1 yielded an inhibition of -1.2%.
With Cc1ncc(C(=O)O)c(C(=O)O)c1N the inhibition was 2.4%.
COc1ccccc1C(=O)c1cc2ccc(O)cc2oc1=O gave an inhibition of 2.7%.
Work on CC(=O)O[C@]1(C(C)=O)CC[C@H]2[C@@H]3C[C@H](C)C4=CC(=O)CC[C@]4(C)[C@H]3CC[C@@]21C yielded an inhibition of -5.5%.
CCN(CC)c1ccc([C@H]2[C@@H]3CCCC[C@]3(O)CCN2CC(=O)NCc2ccco2)cc1 showed an inhibition of -7.7%.
CC(=O)Nc1ccccc1C(=O)C(=O)Nc1ccccc1 was tested, and the inhibition was -1.5%.
For CCc1ccc2oc(=O)cc(CN3CCC(C)CC3)c2c1, the inhibition was 1.4%.
Work on C#C[C@]1(O)CC[C@H]2[C@@H]3CCc4cc(OC5CCCC5)ccc4[C@H]3CC[C@@]21C yielded an inhibition of 0.5%.
In the case of Cc1ccccc1NC(=O)NCCc1c[nH]c2ccccc12, the inhibition is reported as -3.6%.
Work on CCCCCCCC(=O)OCC(=O)[C@@]1(O)CC[C@H]2[C@@H]3CCC4=CC(=O)CC[C@]4(C)[C@H]3[C@@H](O)C[C@@]21C yielded an inhibition of 4.7%.

From PubChem BioAssay
